Outcome and AC50 data for 17 molecules are collected here from PubChem BioAssay (EPA / NIEHS).

Results filed as inconclusive are left out. Calls of active or inactive are those of the source. The calls were made as follows, unless noted: active = hit-call score of the fitted dose curve at least 0.9, where 1 is the maximum; inactive = score below 0.9.

In general, AC50 refers to the midpoint of the concentration-response curve, whichever way the signal moves.

The first experiment concerns Brachyury (BRA) Protein Expression, TBXT (gene 6862). As to the kind of experiment: CCTE_Deisenroth_DEVTOX-GLR_Endo_BRA: CCTE's DevTox GLR-Endo Assay Evaluation of Brachyury (BRA) Protein Expression, Deisenroth Lab (AID 2284417). The method, boiled down: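 RUES2-GLR human pluripotent cells, seeded 24 h, then differentiated 48 h in defined media with two chemical exposures 24 h apart (10-point series, 1 nM - 200 uM). Fixed, nuclear-stained, imaged; endpoint is percent BRA+ cells minus 0.2% DMSO control.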
`NC(=O)NO`: the result was inactive.

Turning to `Cn1c(=O)c2c(ncn2C)n(C)c1=O`, the call was inactive.

Regarding `CC[C@H](C)C(=O)O[C@H]1C[C@@H](C)C=C2C=C[C@H](C)[C@H](CC[C@@H]3C[C@@H](O)CC(=O)O3)[C@H]21`, the half-maximal activity concentration (AC50) was 54.2 µM (active).

In the case of `C[C@](N)(Cc1ccc(O)c(O)c1)C(=O)O`, the call was inactive.

In the case of `Nc1nc2ncc(CNc3ccc(C(=O)N[C@@H](CCC(=O)O)C(=O)O)cc3)nc2c(=O)[nH]1`, the result was inactive.

For the molecule `O=C1CCC(N2C(=O)c3ccccc3C2=O)C(=O)N1` (stereo unspecified), the molecule was classed as inactive.

Test system in a further experiment: not listed separately
As to the kind of experiment: CCTE_Deisenroth_DEVTOX-GLR_Endo_CellCount: Viability Assessment in CCTE's DevTox GLR-Endo Assay, Deisenroth Lab (AID 2284420). In outline: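 RUES2-GLR pluripotent cells seeded 24 h, then differentiated 48 h in defined media with two chemical exposures 24 h apart. Nuclei counted by high-content imaging; 10-point 1 nM–200 uM series; percent change versus 0.2% DMSO.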
For the molecule `NC(=O)NO`, the AC50 was 61.3 µM (active).

In the case of `Cn1c(=O)c2c(ncn2C)n(C)c1=O`, the outcome was inactive.

For the molecule `CC[C@H](C)C(=O)O[C@H]1C[C@@H](C)C=C2C=C[C@H](C)[C@H](CC[C@@H]3C[C@@H](O)CC(=O)O3)[C@H]21`, the AC50 was 2.81 µM (active).

With `O=C(O)c1cc(N=Nc2ccc(S(=O)(=O)Nc3ccccn3)cc2)ccc1O`, the molecule was classed as inactive.

Take `C[C@](N)(Cc1ccc(O)c(O)c1)C(=O)O`: the result was inactive.

With `Nc1nc2ncc(CNc3ccc(C(=O)N[C@@H](CCC(=O)O)C(=O)O)cc3)nc2c(=O)[nH]1`, the molecule was classed as inactive.

As for `O=C1CCC(N2C(=O)c3ccccc3C2=O)C(=O)N1` (stereo unspecified), the molecule was called inactive.

Another experiment has as its system SRY-box transcription factor 17 (SOX17) Protein Expression, Deisenroth Lab, SOX17 (gene 64321). The experiment in a line: CCTE_Deisenroth_DEVTOX-GLR_Pluri_SOX17: CCTE's DevTox GLR-Pluri Assay Evaluation of SRY-box transcription factor 17 (SOX17) Protein Expression, Deisenroth Lab (AID 2284427; active = hit-call score of the fitted dose curve at least 0.9, where 1 is the maximum). In outline: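 RUES2-GLR pluripotent cells were induced toward endoderm over 48 h and received two compound doses 24 h apart, in a 10-point series from 1 nM to 200 uM. The percentage of SOX17+ cells among total cells was measured by high-content imaging and reported minus the 0.2% DMSO control.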
Consider `NC(=O)NO`, for which the outcome was inactive.

Regarding `CC[C@H](C)C(=O)O[C@H]1C[C@@H](C)C=C2C=C[C@H](C)[C@H](CC[C@@H]3C[C@@H](O)CC(=O)O3)[C@H]21`, the AC50 is 100 µM (active).

As to `O=C(O)c1cc(N=Nc2ccc(S(=O)(=O)Nc3ccccn3)cc2)ccc1O`, the molecule was called inactive.

For a further experiment, the system named is SRY-box transcription factor 2 (SOX2) Protein Expression, Deisenroth Lab, SOX2 (gene 6657). As to the kind of experiment: CCTE_Deisenroth_DEVTOX-GLR_Pluri_SOX2: CCTE's DevTox GLR-Pluri Assay Evaluation of SRY-box transcription factor 2 (SOX2) Protein Expression, Deisenroth Lab (AID 2284428). In outline: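 RUES2-GLR human pluripotent cells, two exposures 24 h apart over 48 h differentiation; 10-point series 1 nM - 200 uM. High-content imaging gives SOX2+ cells divided by cell count, reported as percent change versus 0.2% DMSO.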
Regarding `NC(=O)NO`, the outcome was inactive.

For the molecule `Cn1c(=O)c2c(ncn2C)n(C)c1=O`, the molecule was called inactive.

With `CC[C@H](C)C(=O)O[C@H]1C[C@@H](C)C=C2C=C[C@H](C)[C@H](CC[C@@H]3C[C@@H](O)CC(=O)O3)[C@H]21`, the AC50 is 14.5 µM (active).

In the case of `O=C(O)c1cc(N=Nc2ccc(S(=O)(=O)Nc3ccccn3)cc2)ccc1O`, the AC50 is 100 µM (active).

With `C[C@](N)(Cc1ccc(O)c(O)c1)C(=O)O`, the half-maximal activity concentration (AC50) was 0.308 µM (active).

Turning to `Nc1nc2ncc(CNc3ccc(C(=O)N[C@@H](CCC(=O)O)C(=O)O)cc3)nc2c(=O)[nH]1`, the outcome was inactive.

For the molecule `O=C1CCC(N2C(=O)c3ccccc3C2=O)C(=O)N1` (stereo unspecified), the outcome was inactive.

In the next experiment the test system is Brachyury (BRA) Protein Expression, Deisenroth Lab, TBXT (gene 6862). As to the kind of experiment: CCTE_Deisenroth_DEVTOX-GLR_Pluri_BRA: CCTE's DevTox GLR-Pluri Assay Evaluation of Brachyury (BRA) Protein Expression, Deisenroth Lab (AID 2284429; active = hit-call score of the fitted dose curve at least 0.9, where 1 is the maximum). The method, boiled down: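 RUES2-GLR reporter line; 48 h mesoderm differentiation; two exposures, 24 h apart; 1 nM - 200 uM, 10 points; nuclear stain, high-content imaging, 5 fields/well; endpoint = %BRA+ cells of total count minus 0.2% DMSO; n=4.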
For `NC(=O)NO`, the result was inactive.

Regarding `CC[C@H](C)C(=O)O[C@H]1C[C@@H](C)C=C2C=C[C@H](C)[C@H](CC[C@@H]3C[C@@H](O)CC(=O)O3)[C@H]21`, the AC50 was 20.8 µM (active).

Turning to `O=C(O)c1cc(N=Nc2ccc(S(=O)(=O)Nc3ccccn3)cc2)ccc1O`, the call was inactive.

Regarding `C[C@](N)(Cc1ccc(O)c(O)c1)C(=O)O`, the AC50 is 153 µM (active).

As for `O=C1CCC(N2C(=O)c3ccccc3C2=O)C(=O)N1` (stereo unspecified), the call was inactive.

Test system in the next experiment: not listed separately
As to the kind of experiment: CCTE_Deisenroth_DEVTOX-GLR_Pluri_CellCount: Viability Assessment in CCTE's DevTox GLR-Pluri Assay Evaluation of Total Cell Counts, Deisenroth Lab (AID 2284430). In outline: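 Cytotoxicity readout: fluorescent nuclei counts by high-content imaging, expressed as percent change relative to 0.2% DMSO. Human RUES2-GLR pluripotent line differentiated 48 h, dosed twice at 24-h intervals across 1 nM - 200 uM (10 points).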
Consider `NC(=O)NO`, for which the molecule was classed as inactive.

Regarding `Cn1c(=O)c2c(ncn2C)n(C)c1=O`, the outcome was inactive.

As to `CC[C@H](C)C(=O)O[C@H]1C[C@@H](C)C=C2C=C[C@H](C)[C@H](CC[C@@H]3C[C@@H](O)CC(=O)O3)[C@H]21`, the AC50 was 9.67 µM (active).

For the molecule `O=C(O)c1cc(N=Nc2ccc(S(=O)(=O)Nc3ccccn3)cc2)ccc1O`, the outcome was inactive.

On to `C[C@](N)(Cc1ccc(O)c(O)c1)C(=O)O`, for which the molecule was classed as inactive.

Turning to `Nc1nc2ncc(CNc3ccc(C(=O)N[C@@H](CCC(=O)O)C(=O)O)cc3)nc2c(=O)[nH]1`, the outcome was inactive.

In the case of `O=C1CCC(N2C(=O)c3ccccc3C2=O)C(=O)N1` (stereo unspecified), the call was inactive.

In another experiment the test system is TTR (gene 7276). The experiment in a line: CCTE_GLTED_hTTR_0.125uM: CCTE's human Transthyretin (hTTR) Inhibition Assay, with 0.125uM TTR, Great Lakes Toxicology and Ecology Division (GLTED) Lab (AID 2284431).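 Also: hits lower the fluorescence signal relative to DMSO baseline.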 In outline:
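Cell-free displacement of ANSA probe from 0.125uM TTR after 2 h incubation with chemical. Fluorescence read at 380 nm excitation/475 nm emission; loss of signal relative to DMSO indicates T4-site displacement.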
On to `C=CCCCCCCCCC(=O)O`, for which the AC50 was 7.39 µM (active).

With `O=C(O)c1cc(N=Nc2ccc(S(=O)(=O)Nc3ccccn3)cc2)ccc1O`, the AC50 was 0.422 µM (active).

Turning to `CC(C)=CCCC(C)CCO` (stereo unspecified), the AC50 is 45.8 µM (active).

For `O=C(O)c1cccc(Oc2ccccc2)c1`, the AC50 is 0.542 µM (active).

For the molecule `Oc1ccc2c(c1)-c1ccccc1C2`, the half-maximal activity concentration (AC50) is 7.96 µM (active).

For `COc1ccc(/C=C/S(=O)(=O)NC(=O)c2ccc(C)cc2Cl)cc1`, the concentration at half-maximal activity (AC50) was 12.1 µM (active).

Consider `O=C(OC[C@H]1O[C@@H](OC(=O)c2cc(O)c(O)c(OC(=O)c3cc(O)c(O)c(O)c3)c2)[C@H](OC(=O)c2cc(O)c(O)c(OC(=O)c3cc(O)c(O)c(O)c3)c2)[C@@H](OC(=O)c2cc(O)c(O)c(OC(=O)c3cc(O)c(O)c(O)c3)c2)[C@@H]1OC(=O)c1cc(O)c(O)c(OC(=O)c2cc(O)c(O)c(O)c2)c1)c1cc(O)c(O)c(OC(=O)c2cc(O)c(O)c(O)c2)c1`, for which the AC50 was 0.252 µM (active).

Take `O=C(NS(=O)(=O)/C=C/c1ccccc1)c1ccc(F)cc1Cl`: the AC50 is 13 µM (active).

With `Cn1cnc([N+](=O)[O-])c1Sc1ncnc2nc[nH]c12`, the AC50 is 25.1 µM (active).

Regarding `COC(=O)c1c(Cl)c(Cl)c(C(=O)OC)c(Cl)c1Cl`, the AC50 was 0.0546 µM (active).

Regarding `Nc1ccc(Nc2ccccc2)cc1`, the AC50 was 31.5 µM (active).
